The subject of test [1] is Plasmodium falciparum Sir2 (PF13_0152, Sir2A). Nature of the test: Plasmodium falciparum Sir2A binding compounds – biochemical, small-molecule microarray, 635 nm fluorescence, primary screen (AID 1098).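 Note: score merges spot fluorescence intensity with its signal-to-noise ratio.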 Conditions: fluorescence 635 nm, higher = more signal.
A short description of test [2]: probe aDKK1 binding to arrayed compounds – biochemical, biotinylated probe, 635/667 nm fluorescence, primary screen (AID 1099).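 Note: score merges 667nm spot fluorescence with signal to noise across triplicate slides.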 Conditions: small-molecule microarray, higher = more signal.
The nature of test [3]: probe aCHRDL2 binding to arrayed compounds – biochemical, biotinylated probe, 635/667 nm fluorescence, primary screen (AID 1100). The note with it: small-molecule microarray, higher = more signal.
A short description of test [4]: change in splice reporter luminescence, either direction, cell-based, HEK293, spliceosome inhibition project, primary screen (AID 1101).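 Note: HEK293 cells carrying a splicing-competent luciferase reporter gene; test concentration not given here.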 Conditions: HEK293 splicing luciferase reporter, 24 h, higher = more signal, called active from +8 up or from −8 down. (Reporter assays use an easily measured gene product as a stand-in for the process of interest.)
In test [5] the target is Fibroblast growth factor 10 (Homo sapiens) (UniProt O15520). Nature of the test: compounds binding fibroblast growth factor 10 – biochemical, small-molecule microarray, 635 nm fluorescence, primary screen (AID 1102). Conditions: FGF10 binding, fluorescence 635 nm, higher = more signal.
The subject of test [6] is glycogen synthase kinase-3 (GSK3A per assay name; protocol says GSK3B). Nature of the test: compounds binding glycogen synthase kinase-3 – biochemical, small-molecule microarray, 635 nm fluorescence, GSK3A, primary screen (AID 1103). Note: the record names both GSK3A and GSK3B. Conditions: fluorescence 635 nm, higher = more signal.
Test [7] addresses Epidermal growth factor receptor (Homo sapiens) (UniProt P00533). Description: compounds binding epidermal growth factor receptor – biochemical, small-molecule microarray, 635 nm fluorescence, primary screen (AID 1104).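 Note: score merges 667 nm emission intensity with spot signal to noise over triplicate slides.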 Conditions: EGFR binding, higher = more signal.
Test [8] deals with Follistatin-related protein 3 (Homo sapiens) (UniProt O95633). Nature of the test: compounds binding follistatin-related protein 3 – biochemical, small-molecule microarray, 635 nm fluorescence, primary screen (AID 1105).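 Note: score merges emission near 667 nm and signal to noise per printed spot across three slides.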 Conditions: FSTL3 binding, higher = more signal.
Test [9] deals with Dickkopf-related protein 1 (Homo sapiens) (UniProt O94907). Description: small molecules binding DKK1 protein – biochemical, small-molecule microarray, 635 nm fluorescence scan, primary screen (AID 1106).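 Note: score merges emission near 667 nm with signal to noise over three replicate slides.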 The note with it: higher = more signal.
The test system of test [10] is Inhibin beta A chain (activin A). Description: small molecules binding activin A – biochemical, small-molecule microarray, 635 nm fluorescence scan, primary screen (AID 1107).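 Note: mouse activin A protein probed at 4.33 µg/mL on printed slides; score merges bound-protein fluorescence near 667 nm with spot signal-to-noise.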 The note with it: INHBA, higher = more signal.
Test [11] deals with Human papillomavirus type 1a protein E7 (residues 44-93). Description: small molecules binding HPV E7 44-93 – biochemical, small-molecule microarray, residues 44-93, 635 nm fluorescence, primary screen (AID 1108).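 Note: E7 fragment applied at 1 µg/mL in TBST for 1 h at 4 C; score combines spot fluorescence with its signal to noise ratio.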 Conditions: fluorescence 635 nm, higher = more signal.
Test [12] can be described thus: hepatitis C replication reporter changes, two-sided – Huh7 cells, luciferase reporter, HCV replication inhibitor project, primary screen (AID 1109).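 Note: huh7 hepatoma cells harbouring a luciferase neomycin HCV replicon reporter; luciferase luminescence as measure of HCV replicon replication; test concentration not given here.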 Conditions: Huh7 HCV replicon luciferase reporter, 48 h; higher = more signal.
For test [13], the target named is Left-right determination factor 2 (Homo sapiens) (UniProt O00292). Description: small molecules binding LEFTY2 protein – biochemical, small-molecule microarray, 635 nm fluorescence scan, primary screen (AID 1110). The note with it: higher = more signal.
Test [14] concerns the target Calmodulin-1 (Homo sapiens) (UniProt P0DP23). Description: small molecules binding calmodulin-1 with EGTA – biochemical, small-molecule microarray, Cy5-labelled CALM1, profiling panel (AID 1111).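 Note: labelled calmodulin applied in Tris saline Tween buffer holding calcium plus EGTA and DTT.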 Conditions: Cy5-CALM1 binding fluorescence, higher = more signal.
Test [15] has the same target. Description: small molecules binding Ca-loaded calmodulin-1 – biochemical, small-molecule microarray, Cy5-labelled CALM1, plus calcium, artefact control for SMM control-protein annotation, profiling panel (AID 1112).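 Note: score merges spot fluorescence with signal to noise from triplicate slides.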 Conditions: Cy5-CALM1 binding fluorescence, higher = more signal.
Test [16] is described as follows: probe aWnt5a binding to arrayed compounds – biochemical, biotinylated probe, 635/667 nm fluorescence, primary screen (AID 1113).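 Note: score merges 667 nm fluorescence intensity with signal-to-noise per printed feature.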 Conditions: small-molecule microarray, higher = more signal.
Test [17] in a line: probe aShh binding to arrayed compounds – biochemical, biotinylated probe, 635/667 nm fluorescence, primary screen (AID 1114).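 Note: probe is biotin-labelled aShh protein from a stem cell growth factor screen; measures binding of labelled protein to compounds printed on the slide; score merges feature fluorescence at 667 nm with signal-to-noise.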 The note with it: small-molecule microarray, higher = more signal.
Test [18] in a line: probe aNog binding to arrayed compounds – biochemical, biotinylated probe, 635/667 nm fluorescence, primary screen (AID 1115).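 Note: probe is biotinylated aNog protein used at 0.15 µg/mL for 1 h at 4 C; z-score combines 667 nm fluorescence of each spot with its signal to noise.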 Conditions: small-molecule microarray, higher = more signal.
Test [19] has as its target Torsin-1A-interacting protein 1 (Homo sapiens) (UniProt Q5JTV8). Description: compound microarray binding of lysate hLAP1 – cell lysate, small-molecule microarray, COS7 lysate, 635/667 nm fluorescence, primary screen (AID 1116). Conditions: 635 nm fluorescence, higher = more signal.
For test [20], the target named is Alpha-bungarotoxin (Bungarus multicinctus) (UniProt P60615). Nature of the test: compounds binding labelled alpha-BTX control protein – biochemical, small-molecule microarray, Alexa647 label, 635/667 nm fluorescence, artefact control for SMM control protein annotation, profiling panel (AID 1117). The note with it: alpha-BTX-A647 binding fluorescence, higher = more signal.

Molecules are shown by their SMILES. Active and inactive are the calls of the source.

The values below come from PubChem BioAssay.

Chain of Follistatin-related protein 3 (Homo sapiens) (O95633 whole entry, looked up): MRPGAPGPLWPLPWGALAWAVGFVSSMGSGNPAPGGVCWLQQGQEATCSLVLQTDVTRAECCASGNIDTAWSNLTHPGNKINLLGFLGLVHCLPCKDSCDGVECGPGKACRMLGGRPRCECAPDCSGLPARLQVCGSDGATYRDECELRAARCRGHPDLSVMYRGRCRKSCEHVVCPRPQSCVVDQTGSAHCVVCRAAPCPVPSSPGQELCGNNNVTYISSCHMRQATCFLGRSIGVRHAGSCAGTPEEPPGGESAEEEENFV
Chain of Epidermal growth factor receptor (Homo sapiens) (P00533 whole entry, looked up): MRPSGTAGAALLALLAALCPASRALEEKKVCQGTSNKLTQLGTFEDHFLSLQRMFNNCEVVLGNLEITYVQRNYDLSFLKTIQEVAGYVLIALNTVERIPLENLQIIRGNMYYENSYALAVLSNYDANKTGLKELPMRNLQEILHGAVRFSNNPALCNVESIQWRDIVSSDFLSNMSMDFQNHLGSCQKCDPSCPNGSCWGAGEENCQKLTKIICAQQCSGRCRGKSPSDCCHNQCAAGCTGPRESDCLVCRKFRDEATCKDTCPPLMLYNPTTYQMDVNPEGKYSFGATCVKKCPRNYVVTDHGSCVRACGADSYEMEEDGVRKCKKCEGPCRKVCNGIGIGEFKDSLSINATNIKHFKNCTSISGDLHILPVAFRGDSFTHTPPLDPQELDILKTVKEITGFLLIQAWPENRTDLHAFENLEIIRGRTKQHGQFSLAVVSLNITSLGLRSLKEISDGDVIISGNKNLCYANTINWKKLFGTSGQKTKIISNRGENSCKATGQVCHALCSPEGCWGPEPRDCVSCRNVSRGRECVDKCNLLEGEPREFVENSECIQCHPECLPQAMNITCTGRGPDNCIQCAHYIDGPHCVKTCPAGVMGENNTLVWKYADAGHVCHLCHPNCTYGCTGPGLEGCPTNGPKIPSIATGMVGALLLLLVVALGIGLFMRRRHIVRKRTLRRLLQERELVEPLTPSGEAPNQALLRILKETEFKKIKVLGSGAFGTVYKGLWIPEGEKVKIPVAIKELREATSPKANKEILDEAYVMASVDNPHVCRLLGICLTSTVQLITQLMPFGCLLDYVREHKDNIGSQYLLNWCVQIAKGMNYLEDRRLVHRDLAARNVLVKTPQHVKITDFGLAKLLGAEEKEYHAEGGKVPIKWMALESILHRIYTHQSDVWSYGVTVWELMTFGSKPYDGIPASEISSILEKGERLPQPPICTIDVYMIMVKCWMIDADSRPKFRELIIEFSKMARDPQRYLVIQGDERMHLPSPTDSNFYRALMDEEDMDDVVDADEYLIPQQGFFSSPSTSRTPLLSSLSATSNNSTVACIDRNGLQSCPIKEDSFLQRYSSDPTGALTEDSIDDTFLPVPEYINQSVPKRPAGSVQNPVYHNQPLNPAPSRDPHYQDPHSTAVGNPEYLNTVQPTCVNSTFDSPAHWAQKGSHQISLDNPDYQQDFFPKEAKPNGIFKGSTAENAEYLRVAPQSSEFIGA
Chain of Torsin-1A-interacting protein 1 (Homo sapiens) (Q5JTV8 whole entry, looked up): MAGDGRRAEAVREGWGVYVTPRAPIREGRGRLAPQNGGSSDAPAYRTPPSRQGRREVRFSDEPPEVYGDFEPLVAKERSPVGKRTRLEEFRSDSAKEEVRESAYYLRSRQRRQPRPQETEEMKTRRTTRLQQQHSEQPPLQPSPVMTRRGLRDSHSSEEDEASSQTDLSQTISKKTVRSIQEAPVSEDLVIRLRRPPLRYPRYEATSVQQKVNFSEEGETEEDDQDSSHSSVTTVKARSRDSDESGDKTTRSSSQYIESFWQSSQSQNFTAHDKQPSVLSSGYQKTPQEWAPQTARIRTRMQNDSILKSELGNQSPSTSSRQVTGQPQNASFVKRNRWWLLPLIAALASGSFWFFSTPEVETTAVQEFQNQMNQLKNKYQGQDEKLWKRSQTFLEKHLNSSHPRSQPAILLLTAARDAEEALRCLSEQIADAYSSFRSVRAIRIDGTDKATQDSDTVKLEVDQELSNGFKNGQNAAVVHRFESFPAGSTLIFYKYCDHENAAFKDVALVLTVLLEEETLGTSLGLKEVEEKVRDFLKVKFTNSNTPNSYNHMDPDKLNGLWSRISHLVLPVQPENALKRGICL
Chain of Left-right determination factor 2 (Homo sapiens) (O00292 whole entry, looked up): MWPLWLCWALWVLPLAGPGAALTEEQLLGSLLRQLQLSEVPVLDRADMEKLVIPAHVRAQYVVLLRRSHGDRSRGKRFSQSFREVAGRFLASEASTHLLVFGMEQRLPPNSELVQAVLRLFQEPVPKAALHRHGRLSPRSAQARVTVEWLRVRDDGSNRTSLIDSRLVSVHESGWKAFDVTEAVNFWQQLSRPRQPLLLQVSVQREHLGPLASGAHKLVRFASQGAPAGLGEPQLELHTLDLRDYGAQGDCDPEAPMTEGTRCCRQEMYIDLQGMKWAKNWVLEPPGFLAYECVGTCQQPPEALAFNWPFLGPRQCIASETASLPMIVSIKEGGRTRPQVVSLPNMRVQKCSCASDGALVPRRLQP
Chain of Alpha-bungarotoxin (Bungarus multicinctus) (P60615 whole entry, looked up): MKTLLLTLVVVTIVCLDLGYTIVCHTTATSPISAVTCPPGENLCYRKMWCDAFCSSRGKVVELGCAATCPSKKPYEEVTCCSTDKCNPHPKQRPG
Chain of Fibroblast growth factor 10 (Homo sapiens) (O15520 whole entry, looked up): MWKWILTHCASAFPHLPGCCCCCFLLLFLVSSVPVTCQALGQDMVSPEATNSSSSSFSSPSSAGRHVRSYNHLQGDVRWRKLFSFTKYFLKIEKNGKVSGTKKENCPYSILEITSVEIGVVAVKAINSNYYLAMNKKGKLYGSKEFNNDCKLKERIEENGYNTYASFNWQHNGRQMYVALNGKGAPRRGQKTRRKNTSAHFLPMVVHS
Chain of Dickkopf-related protein 1 (Homo sapiens) (O94907 whole entry, looked up): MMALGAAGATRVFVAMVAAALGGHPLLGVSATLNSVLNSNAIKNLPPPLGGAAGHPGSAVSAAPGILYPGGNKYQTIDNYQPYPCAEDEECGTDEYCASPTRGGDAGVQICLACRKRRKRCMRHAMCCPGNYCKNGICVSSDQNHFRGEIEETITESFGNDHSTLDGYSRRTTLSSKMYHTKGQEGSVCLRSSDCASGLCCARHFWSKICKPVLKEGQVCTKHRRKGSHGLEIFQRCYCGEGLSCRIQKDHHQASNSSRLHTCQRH

`CCCCC(CC)C(O)C1C=CC2C(=O)N(Cc3ccccc3)C(=O)C2N1n1cnnc1` (stereo not given): the composite z-score in test [1] was -0.503; in [2], 0.197; in [3] it was 0.552; in test [5], -0.0566; in test [6] it was -0.0058; in test [7], -0.286. Besides, the composite z-score in [8] was 0.0568; in test [9] it was -0.691; in test [10], 0.82; in test [11], 0.281; in [13], -0.729; in [14] it was -0.0327. Moreover, the composite z-score in [15] is -0.658; in test [16], -0.124; in test [17] it was -0.153; in test [18] it was -0.127; in [19], -0.0742; in test [20] it was 0.308. The figures for the z-score in test [4] and in [12] were -0.44 (inactive) and 0.137, respectively.
For the molecule `CCCC[C@@H]1C[C@H]1[C@@H](NC(=O)C(C)(C)C)c1ccc(C(F)(F)F)cc1`, the composite z-score in test [1] was -0.0923; in [2] it was 0.767; in test [3], 1.44; in test [5] it was -1.23; in [6], -0.266; in [7] it was -1.76. For the same molecule, the composite z-score was -1.63 in test [8]; -1.61 in test [9]; 0.328 in test [10]; 0.946 in [11]; -1.61 in test [13]; 1.18 in test [14]. Also, the composite z-score was 1.3 in test [15]; -0.203 in test [16]; 0.102 in [17]; 1.52 in test [18]; 0.473 in [19]; -0.0729 in test [20]. Moreover, the results for the z-score in test [4] and in test [12] were -2.95 (inactive) and -1.71, respectively.
Take `CCCCCCc1nc(-c2cc(C)c(OC)c(C)c2)cc2c1[Si](C(C)C)(C(C)C)OC2`: the composite z-score in test [1] was -0.218; in test [2], -0.12; in test [3], -0.0937; in [5], -0.0932; in test [6] it was 0.194; in [7], -0.314. In addition, the composite z-score in [8] was -0.105; in test [9], -0.0304; in test [10] it was 0.641; in test [11], 0.0047; in test [13] it was -0.21; in test [14] it was -0.268. The composite z-score in [15] was -0.256; in [16], -0.124; in test [17], -0.273; in test [18] it was -0.244; in [19] it was -0.359; in test [20] it was 0.19. In addition, the results for the z-score in test [4] and in test [12] were -2.3 (inactive) and 0.777, respectively.
In the case of `O=C1[C@@]23C=C(Br)[C@H](C[C@@H]2CCOC3)[C@@]12CO2`, the composite z-score in test [1] was 0.204; in [2], -0.327; in test [3] it was -0.478; in test [5], 0.254; in [6], 0.329; in [7] it was 0.442. In addition, the composite z-score in test [8] is 0.473; in [9], 0.485; in test [10], 0.684; in test [11], 0.364; in test [13] it was 0.459; in test [14] it was -0.206. Moreover, the composite z-score in [15] was -0.657; in [16], -0.0585; in test [17] it was 0.151; in test [18] it was -0.303; in [19], 1.53; in [20], 0.331. Besides, the z-score in [4] was 0.149 (inactive); in test [12] it was -2.17.
Turning to `[N-]=[N+]=NCc1ccccc1C[C@]1(C(N)=O)COC(c2ccc(OCCCO)cc2)=N1`, the composite z-score is 0.806 in test [1]; 1.13 in [2]; 1.36 in [3]; 0.23 in test [5]; 0.812 in [6]; -1.04 in [7]. In addition, the composite z-score in test [8] is -0.0511; in test [9], -0.2; in test [10], 0.636; in test [11], 0.202; in test [13] it was -0.993; in test [14] it was 2.01. Also, the composite z-score in test [15] is 1.2; in [16] it was -0.0286; in test [17], -0.0441; in test [18], -0.169; in [19], 2.59; in test [20], 1.58. Moreover, the z-score in test [4] is -1.52 (inactive); in test [12] it was -0.17.
